# Source: PubChem
# Anthrax LF inh2: Bacillus anthracis LF protease inhibitors, primary screen, biochemical, multiplex microsphere, MLPCN library; Lethal factor (Bacillus anthracis), P15917; inhibition, % at 10 µM; AID 588501, 2011; hit rate 0.12% among 360,000; multiplex microsphere protease cleavage assay; further: plate controls were buffer without enzyme for full effect and enzyme alone for no effect
# BoNT-F LC inh: BoNT/F light chain protease inhibitors, primary screen, biochemical, flow cytometry, MLPCN library; Botulinum neurotoxin type F light chain protease (Clostridium botulinum); Multiplex microsphere protease cleavage assay; inhibition, % at 10 µM; hit rate 0.22% among 360,000; AID 588497, 2011; in the data active means inhibition above about 35%, passing the limit was not always enough; inconclusive means no clear call, values can overlap the other calls; further: plate controls were buffer without enzyme for full effect and enzyme alone for no effect
# BH1578 lux ind: inducers of Vibrio cholerae quorum light production without autoinducers, primary screen, BH1578 luxS cqsA deficient, single point; V. cholerae BH1578 lux reporter, luminescence, 6 h; activation, % at 18.7 µM; hit rate 0.16% among 350,000; in the data active means activation mostly above about 9.7%, no sharp cut-off; inconclusive means no clear call, values can overlap the other calls; inactive means mostly below about 3.7%
# BoNT-A LC inh2: BoNT/A light chain protease inhibitors, primary screen, biochemical, flow cytometry, MLPCN library; AID 588499, 2011; multiplex microsphere protease substrate cleavage; Botulinum neurotoxin type A light chain protease (Clostridium botulinum A str. ATCC 3502); inhibition, % at 10 µM; hit rate 0.17% among 360,000; further: plate controls were buffer without enzyme for full effect and enzyme alone for no effect
# Bead autofluor: counter-screen for toxin protease inhibitors: compound fluorescence | compound autofluorescence counterscreen, microsphere flow cytometry; active compounds read high | fluorescence intensity (test concentration not listed) | hit rate 3.1% among 360,000 | AID 624483; in the data active means fluorescence intensity above about 16000; inconclusive means no clear call, values can overlap the other calls
# An asterisk follows results filed as active; i = inactive; ? = inconclusive; . = no result shown. Hits are enriched below; roughly 3.5% of the tested compounds scored in any of these assays. Unless noted, no stated cut-off is given here; in the data, active means inhibition above about 30%; inconclusive means no clear call, values can overlap the other calls; inactive means below that.
SMILES,Anthrax LF inh2,BoNT-F LC inh,BH1578 lux ind,BoNT-A LC inh2,Bead autofluor
CSCCC1NC2(C(=O)Nc3c(C)cc(Cl)cc32)[C@@H]2C(=O)N(C3CCCC3)C(=O)[C@H]12 (stereo partly specified),-6.0,-4.6,-0.2,?,23955*
O=C(CCn1nnc2ccccc21)OCC(=O)c1ccc(F)cc1,1.0,3.0,-0.1,-0.7,3609
COc1ccccc1N1CCN(C(=O)CCCn2c(=S)[nH]c3ccccc3c2=O)CC1,-4.1,0.6,i,-0.4,3710
C/C(=N\NC(=O)Cn1nc(C)cc1C)c1ccc([N+](=O)[O-])cc1,-2.9,2.3,i,-0.8,6292
CCCCOC(=O)c1ccc(-c2ccc(/C=N/NC(=S)NCC)o2)cc1,3.5,3.3,-0.2,?,16266*
O=S(=O)(NCCc1ccncc1)c1ccc(Br)cc1,0.5,3.5,i,1.2,22923*
COc1ccccc1N(CN1CCCC1=O)C(=O)c1c(F)cccc1F,-4.7,-13.1,-0.7,0.2,4400
O=c1c2ccccc2sn1-c1cc(S(=O)(=O)N2CCOCC2)ccc1N1CCCC1,-8.3,2.7,-3.6,?,20573*
COc1cc(OC)c(C2=NOC(C(=O)NCCc3ccccc3)C2)cc1Cl (stereo unspecified),-1.8,-1.4,-0.2,-1.8,23621*
O=C(CNS(=O)(=O)c1ccc(C(=O)N2CCOCC2)cc1)N1CCOCC1,3.8,-6.1,8.3,1.3,3857
O=C(COc1ccc(Br)cc1CO)Nc1ccc(S(=O)(=O)N2CCCCC2)cc1,-2.3,1.8,i,-0.5,3926
CCOCCCn1c(=NC(C)=O)c(C#N)cc2c(=O)n3ccccc3nc21,-3.6,?,-1.3,4.1,3019
O=C(NCC1CCCN(C(=O)NCc2ccccc2)C1)c1ccc2c(c1)OCO2 (stereo unspecified),-3.6,0.1,0.0,-0.4,4272
O=C(CCl)N(O)c1ccc(C=Cc2ccccc2)cc1,4.7,-1.1,1.0,-0.1,4227
CCc1nc2ccc(C)cc2c(C(=O)NC2CCCCC2C)c1C (stereo unspecified),-8.3,3.5,i,?,18786*
Cc1cc(N)n(-c2ccc(S(=O)(=O)c3ccc(C(C)C)cc3)cc2)n1,-0.5,-2.1,-0.3,0.7,4143
CC(C)SCCCCOc1ccc2ccccc2c1,-2.1,-1.2,-3.2,1.3,21736*
CCOC(=O)C(C)Sc1ncc(OC)c(Sc2ccc(Cl)cc2)n1 (stereo unspecified),-2.3,-10.0,-2.3,-5.6,24632*
Cc1cc(C(=O)NCc2cc(C)n(C)n2)sc1-c1ccccc1,-8.7,3.2,-1.8,3.0,18215*
NS(=O)(=O)c1ccc(CCNS(=O)(=O)Cc2ccc(Cl)cc2)cc1,-12.4,15.9,-0.7,0.3,3294
O=C(NCc1ccc(F)cc1)C1CCN(C(=O)NCc2ccccc2)CC1,-6.4,-5.6,-0.3,-1.0,6142
CN(C)C(CNC(=O)c1ccc(Br)cc1)c1ccco1 (stereo unspecified),2.2,-1.5,i,-1.9,3881
O=C(C/C=N/OCc1ccc(Cl)cc1Cl)c1ccccc1,.,.,-0.3,.,.
COc1cccc(CNC(=O)C2CCN(C(=O)N(C)C)CC2)c1,-1.0,-2.2,-5.0,0.2,7067
CCOc1ccc(-n2c(=O)c3sccc3n(CC(=O)NCc3ccco3)c2=O)cc1,-10.6,9.2,-0.3,8.7,19457*
SMILES,Anthrax LF inh2,BoNT-F LC inh,BH1578 lux ind,BoNT-A LC inh2,Bead autofluor
COC(=O)C(O)(c1ccc(NC(=S)NC(=O)c2ccccc2)cc1)C(F)(F)F (stereo unspecified),-1.0,-3.4,i,-3.1,16903*
COC(=O)c1nn(-c2ccccc2)c(=O)cc1Oc1ccccc1,-1.8,1.2,-3.1,0.3,22483*
Cc1ccc2nc(C3CCN(C(=O)c4ccco4)CC3)[nH]c2c1,-1.7,-1.0,-0.2,0.1,23117*
O=S(=O)(NCC1CCCO1)c1ccc(Cl)c(C(F)(F)F)c1 (stereo unspecified),-1.1,4.5,-0.1,?,21968*
CC[C@@]12C(=O)N(c3ccc(C)cc3)C(=O)N1[C@H](c1ccc(Br)cc1)[C@@H]1C(=O)N(C(C)(C)C)C(=O)[C@@H]12,-5.4,1.8,i,-0.6,4584
NNC(=O)c1csc(-c2ncc(C(F)(F)F)cc2Cl)n1,-5.6,1.5,-1.6,0.5,6057
CCSC1=C(C#N)C(c2cccs2)C(C(=O)OC)=C(C)N1 (stereo unspecified),0.3,3.8,1.4,?,22477*
CC(C)Cc1nnc(NC(=O)C2=COCCO2)s1,-2.2,-3.3,-1.6,1.2,5107
O=C1/C(=C/c2cccc([N+](=O)[O-])c2)CSc2ccc(Cl)cc21,29.7*,?,i,?,3778
CN(CC(=O)Nc1cccc(F)c1)C(=O)CC1CCCCC1,?,?,i,10.6,?
